PubChem BioAssay (NCI)
This is part of a sample that, as a whole, favours compounds with a hit. Of some 83,000 tested, about 20% had one in any assay.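 Percent growth is the endpoint: 0 to 100 indicates growth inhibition (40 means 60% inhibition), 0 means no net growth, and negative values indicate cell death.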 Unmarked numbers belong to inactive results. Active and inactive are the calls of the source. Rule for the calls: active = growth percent below 10; inactive = the rest.

What follows are compounds tested on NCI-H522 lung (assay: NCI-60 one-dose screen, 48 h (100 = growth as untreated, 0 = no growth, -100 = all killed)). Conditions: 10 µM unless noted.

**Q.** `O=c1oc2ccccc2cc1-c1nn(-c2ccccc2)cc1-c1nn[nH]n1` was tested. Which growth did it give?
**A.** Its growth is 94.6%.

**Q.** With `O=c1oc2c(cc1-c1ccccc1)c(=O)[nH]c1ccccc12` as the compound, how does the growth read?
**A.** Its growth is 94.2%.

**Q.** How did the growth turn out when `CC1=C(Cl)C(=O)c2cc(C)ccc2C1=O` was run?
**A.** Its growth is 93%.

These compounds were tested on A549/ATCC NSCLC in the same assay as above. Conditions: 10 µM unless noted.

**Q.** How did the growth turn out when `O=c1oc2c(cnc3ccccc32)cc1-c1cccc(Cl)c1` was run?
**A.** The growth was 104%.

**Q.** Which growth does the source give for `CCOC(=O)c1c(C)nc2c(c1N)C(=O)C(=O)N2Cc1ccc(OC)cc1` here?
**A.** The growth was 88%.

**Q.** For `CCNC(=O)N1CCc2c(Br)c3c(c(OC)c2C1Cc1ccc(OC)cc1)OCO3` (centres undefined), which growth is on record?
**A.** Its growth is 34.2%.

**Q.** `COc1cc2c(c(OC)c1OC)CCC(c1cccc(C(=O)Nc3ccc(Br)cc3)c1)O2` (centres undefined) was tested. Which growth did it give?
**A.** Its growth is 64.2%.

**Q.** For `OC1CSSC1Cn1cnc2c(Nc3ccc(OCc4cccc(F)c4)c(Cl)c3)ncnc21` (centres undefined), which growth is on record?
**A.** Its growth is 3.03% (active).

**Q.** For `Cc1ccc(OCCOCCOCCOc2ccc(C)n(O)c2=S)c(=S)n1O`, which growth is on record?
**A.** Its growth is 29.9%.

**Q.** How did the growth turn out when `C=CN(C(=O)N1CCN(c2cc3c(cc2F)c(=O)c(C(=O)O)cn3C2CC2)CC1)c1nc(-c2ccc(Cl)cc2)cs1` was run?
**A.** Its growth is 40.7%.

**Q.** With `C#CCOc1cccc(Nc2ncnc3cc(NC(=O)CCl)ccc23)c1` as the compound, how does the growth read?
**A.** The growth was -59.4% (active).

**Q.** `Cc1nc2ccccc2c(/C=C/c2ccc(F)cc2)c1C(=O)/C=C/c1ccccc1` was tested. Which growth did it give?
**A.** Its growth is 25%.

**Q.** `COc1cc(/C=C/C(=O)N2CCN(C(=O)c3cc(OC)c(OC)c(OC)c3)CC2)ccc1OCCCOc1cc2c(cc1OC)C(=O)N1CCC[C@H]1C=N2` was tested. Which growth did it give?
**A.** Its growth is 12.7%.

**Q.** Which growth does the source give for `O=C(NC1CCC(Br)CC1)C1CCCC(S(=O)(=O)NC2CCCCC2)C1` (centres undefined) here?
**A.** Its growth is 10.4% [25 µM].
